# Test results taken from PubChem BioAssay AID1851 (National Center for Advancing Translational Sciences (NCATS), 2009).
# Values joined by “and” are separate entries in the source; they are usually repeats but may differ in a detail not shown here. Equal values may be shown once. About 2,600 (16%) of roughly 16,000 compounds were called active. Roughly 20% stayed inconclusive and do not appear here. Calls come from the whole dose curve; as a rule, active = well fitted curve in the direction sought with a large enough effect; inconclusive = small, poorly fitted or top-dose-only effect, or effect the other way; inactive = no such curve, though single readings can be large or run the other way. The list is a sample of the results.
# Biological target: Cytochrome P450 2D6 (Homo sapiens) (UniProt P10635)
# Sequence (P10635 whole entry, looked up): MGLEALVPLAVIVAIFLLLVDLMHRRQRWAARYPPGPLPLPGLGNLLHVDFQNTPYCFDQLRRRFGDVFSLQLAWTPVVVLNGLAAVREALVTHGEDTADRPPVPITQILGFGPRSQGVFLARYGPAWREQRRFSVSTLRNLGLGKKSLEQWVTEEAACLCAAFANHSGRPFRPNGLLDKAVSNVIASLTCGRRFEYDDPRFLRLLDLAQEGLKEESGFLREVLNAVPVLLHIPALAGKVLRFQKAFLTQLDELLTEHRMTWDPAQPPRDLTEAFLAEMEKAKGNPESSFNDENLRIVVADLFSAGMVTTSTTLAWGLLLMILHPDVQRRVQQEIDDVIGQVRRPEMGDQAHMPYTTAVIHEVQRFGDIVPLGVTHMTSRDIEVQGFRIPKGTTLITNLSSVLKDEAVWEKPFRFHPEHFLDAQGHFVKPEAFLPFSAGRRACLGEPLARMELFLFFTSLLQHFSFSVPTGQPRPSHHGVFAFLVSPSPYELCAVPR
# Experiment: Cytochrome panel assay with activity outcomes
# Conditions: recombinant CYP, pro-luciferin dealkylation, luminescence, p450-cyp2d6; series mostly up to 57.1 µM; activity, negative = inhibition: at the top concentration
# % is set by controls: 0 for no effect and ±100 for the full control effect.
Compound,"activity, negative = inhibition",AC50
O=C(O)c1c2ccccc2cc2ccccc12,-2.31% (inactive),
Cc1noc(C)c1C(=O)N1CCC[C@@]2(CCN(c3ccccc3)C2)C1,-15% (inactive),
CC(=O)NS(=O)(=O)c1ccc(NC(=S)NC(=O)C(C)(C)C)cc1,8.65% (inactive),
CS(=O)(=O)N1CCC2(CC1)CN(Cc1cc(C(F)(F)F)cc(C(F)(F)F)c1)C2,,0.398 µM (active)
O=C1C2C3c4ccccc4C(c4ccccc43)C2C(=O)N1c1nc(-c2ccccc2)cs1 (centres undefined),15% (inactive),
C[N+](C)(C)c1nc(N)nc2c1ncn2[C@H]1O[C@@H](CO)[C@@H](O)[C@H]1O,6.01% [at 11.4 µM] (inactive),
CN1CCN(c2cc(-c3ccccc3C(F)(F)F)ncn2)CC1,-0.967% (inactive),
C[C@H]1C[C@H]2[C@H]3CCC4=CC(=O)C=C[C@@]4(C)[C@]3(F)[C@H](O)C[C@]2(C)[C@@]1(O)C(=O)COP(=O)(O)O,2.95% [at 11.4 µM] (inactive),
Cc1ccc(S(=O)(=O)N[C@H]2COC(=O)C/C=C\[C@@H](C)COC(=O)C/C=C\[C@@H]2C)cc1,15.5% [at 11.4 µM] (inactive) and -2.8% [at 11.4 µM] (inactive),
Cc1cc(NC(=O)NC(=O)c2ccc(F)cc2F)n[nH]1,-17.9% (inactive),
COc1ccc(NS(=O)(=O)c2ccc(I)cc2)cc1N1CCN(C)CC1,-4.44% (inactive),
Nc1ccc(O)c(C(=O)O)c1,-14.1% [at 25.6 µM] (inactive),
NCCCCCc1nnc(SCc2ccccc2Cl)o1,,11.2 µM (active)
Fc1ccc(C2=Nn3c(Cc4ccccc4F)nnc3SC2)cc1,-7.98% (inactive),
O=C(O)C1C2CCC(C2)C1C(=O)NCc1ccco1 (centres undefined),-21% (inactive),
Cc1ccc(-c2ccnc(=S)[nH]2)cc1,-14.8% (inactive),
CCOC(=O)c1cnc2c(cnn2C)c1NCCCN(C)C,-15.8% (inactive),
Cc1nc2cnc(Oc3cccc(Cl)c3)nc2n(C[C@H]2CCCO2)c1=O,4.36% (inactive),
CCN(CC)Cc1c(O)ccc2c(=O)c(Oc3ccccc3OC)coc12,6.48% (inactive),
O=S1(=O)C=C(SCc2cccc(Cl)c2)Nc2ccccc21,,12.6 µM (active)
Cc1cccc(NC(=O)C23CCC(C)(C2Br)C3(C)C)c1 (centres undefined),-22.6% (inactive),
Cc1cc(C)n(-c2nc(NC(C)(C)C)nc(NC(C)(C)C)n2)n1,18.4% (inactive),
C=C1C=C(Br)C2(OCCCO2)[C@H]2OC12 (some centres undefined),3.88% [at 11.4 µM] (inactive),
O=C(c1cc(-c2ccccc2Cl)on1)N1CCN(C(=O)c2ccco2)CC1,-1.39% (inactive),
CC(C)=CC(=O)Nc1nnc(C(C)C)s1,-2.19% (inactive),
COc1cc2c(cc1OC)CN(CC(=O)Nc1ccc3c(c1)OCO3)CC2,,8.91 µM (active)

Compound,"activity, negative = inhibition",AC50
CCOC(=O)N1CCC(NC(=O)CSCc2cnn(-c3ccccc3)c2-n2cccc2)CC1,-28.7% (inactive),
CCOC(=O)c1c(NC(=O)CCc2ccc(CC)o2)sc(C)c1C,-3.27% (inactive),
CC[C@@H](CS(=O)(=O)O)[N+](=O)[O-],2.2% [at 11.4 µM] (inactive),
C=CCN1C(=NC(=O)CC)SC2CS(=O)(=O)CC21 (centres undefined),-2.84% (inactive),
COc1ccc2c(c1[N+](=O)[O-])CCC/C2=N/OC(=O)c1ccccc1SC,-3.18% (inactive),
O=C1C(=O)N(c2cccc(Cl)c2)C(c2ccccc2[N+](=O)[O-])/C1=C(\O)c1ccccc1 (centres undefined),-1.36% (inactive),
O=C(NCc1ccco1)c1cc(C(=O)C2CCCCC2)c[nH]1,-6.41% (inactive),
CC(C)Cn1c(SCC(=O)c2c(N)n(C)c(=O)n(C)c2=O)nc2ccccc21,-5.6% (inactive),
CCCC[C@]1(C2CCCC2)Cc2cc(OCC(=O)O)c(Cl)c(Cl)c2C1=O,2.96% (inactive),
O=C(O)c1ccccc1/C=N\N=C1c2ccccc2-c2ccccc21,16.6% [at 11.4 µM] (inactive),
COc1ccccc1CNc1nc(-c2ccc(N(C)C)cc2)nc2ccccc12,,10 µM (active)
COC(=O)CSC1=C(C#N)C(c2cccc(F)c2)CC(=O)N1 (centres undefined),-27.1% (inactive),
C[C@@H](C(=O)Nc1ccc2ccccc2c1)[C@H]1C[C@]1(C)[C@H](NS(=O)(=O)c1ccc(-c2ccccc2)cc1)c1ccccc1,,2 µM (active)
Cc1nc(SCC(=O)c2ccc(F)cc2)c([N+](=O)[O-])[nH]1,,10 µM (active)
CC(C)(C)NS(=O)(=O)c1ccc(NS(=O)(=O)c2ccc(F)cc2)cc1,10.1% (inactive),
CC(C)NC(=O)N1CCC2(CC1)CCN(C(=O)c1cc(C(F)(F)F)cc(C(F)(F)F)c1)CC2,11.8% (inactive),
Fc1ccc(Cn2c(SCc3ccc(F)c(C(F)(F)F)c3)nnc2C(F)(F)F)cc1,,15.8 µM (active)
CCOC(=O)N1CCN(C(=O)c2ccc(Cl)c(S(=O)(=O)N3CCOCC3)c2)CC1,-1.98% (inactive),
O=C(c1ccc(Br)cc1)c1cc([N+](=O)[O-])ccc1N1CCCCC1,-4.02% (inactive),
O=C1C(Cc2ccccc2)NC(=S)N1c1ccccc1 (centres undefined),6.7% (inactive),
CSc1nnc(-c2sc(-c3ccccc3)nc2C)n1C,-9.68% (inactive),
COc1ccccc1CN1CCC2(CCNCC2)CC1,,0.0316 µM (active)
Cc1cc(C)cc(C(=N)c2ccccc2Cc2cccc3ccccc23)c1,5.99% [at 11.4 µM] (inactive),
OC1(c2ccc(OC(F)F)cc2)CSC(=Nc2cccnc2)N1C1CC1 (centres undefined),,2 µM (active)
Cn1cc(-c2nc3cnc(Oc4ccccc4)nc3n(CCC#N)c2=O)c2ccccc21,2.05% (inactive),
CC1CC(C)CN(CCCNC(=O)C2CCCN(c3nnc(N4CCCC4=O)s3)C2)C1 (centres undefined),-18.7% (inactive),

Compound,"activity, negative = inhibition",AC50
CN(C)c1ncc2nc(-c3cc(F)cc(F)c3)c(=O)n(CCc3ccccc3)c2n1,-8.92% (inactive),
COc1cc(NC(=O)c2cc3nc(-c4ccccc4)cc(-c4ccccc4)n3n2)cc(OC)c1OC,14.1% (inactive),
Cc1cc(C(F)(F)F)n2nc(-c3cnn(C)c3C(F)(F)F)cc2n1,5.93% (inactive),
Cc1cccc([C@@H]2CN(C)CCc3c2cc(O)c(O)c3Cl)c1,-0.0741% (inactive),
CN1C(=O)NC(c2ccc(O)cc2)C(C(=O)c2cccs2)C1(O)C(F)(F)F (centres undefined),-6.24% (inactive),
O=c1c(-c2ccccc2)nc2cncnc2n1-c1ccccc1,-2.82% (inactive),
COC(=O)N/N=C\C=C\c1ccc2c(c1)OCO2,,11.2 µM (active)
COC(=O)c1ccccc1OCC(=O)N1CCN(c2ccc(OC)cc2)CC1,0.575% (inactive),
COc1cccc([C@H]2Oc3ccc(OC)cc3/C(=N\O[C@@H](C)c3cn([C@H](CO)Cc4ccccc4)nn3)[C@@H]2O)c1,-6.89% [at 11.4 µM] (inactive),
CC(C)(C)c1ccc(O)c(CN(Cc2c(O)ccc3ccccc23)C2CCCCC2)c1,,0.794 µM (active)
N[C@@H](Cn1cc(F)c(=O)[nH]c1=O)C(=O)O,9.04% (inactive),
COc1cc(OC)cc(C(=O)NCC(=O)OC2CCOC2=O)c1 (centres undefined),-8.8% (inactive),
COc1ccc(CNc2ccnc(-c3ccc4c(c3)OCO4)n2)c(OC)c1,,10 µM (active)
c1ccc(C(c2ccccc2)N2CC[C@@]3(CCCNC3)C2)cc1,,15.8 µM (active)
COc1ccccc1N(CC(=O)NCC1CCCO1)C(=O)CNS(=O)(=O)c1ccc(C)cc1 (centres undefined),-4.47% (inactive),
CNC(=O)c1sc(-c2cccnc2)nc1C,1.87% (inactive),
C/C(=N\NC(=O)c1cccc(F)c1)c1ccc(Br)s1,-1.08% (inactive),
O=C(Cc1cccs1)N/N=C/C(Br)=C/c1ccccc1,-28.8% (inactive),
O=C(Nc1ccccc1)N1CC[C@@]2(CCCN(C(=O)c3cnccn3)C2)C1,2.56% (inactive),
OC[C@H]1O[C@H](n2cnc3c(NC4CCCC4)nc(Cl)nc32)[C@@H](O)[C@@H]1O,6.94% (inactive),
O=C(c1cc(-c2ccco2)on1)N1CCOCC1,-7.84% (inactive),
COc1cccc(-c2cc(C(=O)N/N=C/c3ccc(OC)c(COC(C)=O)c3)c3ccccc3n2)c1,32% (inactive),
O=C1[C@H]2[C@H]3[C@H](O)[C@H](O)C/C(=N/OC[C@@H](O)COCc4ccco4)[C@@H]3CC[C@@H]2C(=O)N1Cc1ccc2c(c1)OCO2,0.398% [at 11.4 µM] (inactive),
CCCCCCCCCCCCCCCCCC(=O)O[C@H](CC(=O)O)C[N+](C)(C)C,10.3% (inactive),
Cc1cc(C(=O)Nc2ccc(N3CCOCC3)cc2)c2ccccc2n1,,14.1 µM (active)
O=C(COc1ccc(-c2ccccc2)cc1)N/N=C/c1ccccc1Br,-26.4% (inactive),

Compound,"activity, negative = inhibition",AC50
Cc1ccc(N(C(=O)C(F)(F)F)C(C(=O)NC2CCCCC2)c2cccs2)cc1C (centres undefined),-4.71% (inactive),
CCCCN1CSC(=S)N(Cc2ccccc2)C1,,3.98 µM (active)
Cc1cc(=O)[nH]c2ccccc12,0.998% (inactive),
COc1cc(/C=N/NC(=O)c2cccnc2)ccc1OC(=O)c1ccco1,-4.37% (inactive),
Cc1ccc(CN(C(=O)c2cc3ccccc3oc2=O)C2CCS(=O)(=O)C2)cc1 (centres undefined),7.86% (inactive),
COCCn1c(=O)c(-c2ccc(F)cc2)nc2cncnc21,-3.99% (inactive),
Brc1ccc(/C=C/C=N/Nc2nc3ccccc3s2)cc1,15.1% (inactive),
Cc1nc2cncnc2n(Cc2ccccc2)c1=O,-16.4% (inactive),
Cc1ccc(NC(=O)c2cccc(N(C)C)c2)cc1NC(=O)c1ccc(O)cc1,-8.94% (inactive),
C=C(C)COc1ccc(-c2n[nH]c(C)c2-c2ccc(OC)cc2)c(O)c1,-87.9% (inactive),
O=C(O)Cc1c(O)ccc2ccccc12,2.9% [at 11.4 µM] (inactive),
Nc1n[nH]c2ccccc12,-3.15% [at 11.4 µM] (inactive),
COc1ccc(CCNC(=O)c2ccccc2NC(=O)c2ccco2)cc1OC,-17.1% (inactive),
CCCCCOC(=O)CSc1nnc(-c2ccccc2)c(=O)[nH]1,16.4% (inactive),
Cc1nc(-c2cccnc2)sc1C(N)=O,8.45% (inactive),
C/C(CC(=O)Nc1cc(C)ccn1)=N\NC(=O)COc1cccc(C)c1,-12.1% (inactive),
CC(=O)OC[C@H]1O[C@@H](O/N=C(\C)CCN2CCCc3nc(C)c(C)cc32)[C@H](OC(C)=O)[C@@H](OC(C)=O)[C@H]1OC(C)=O,,3.16 µM (active)
COc1ccc(CO/N=C/c2c(C)[nH]c(=O)[nH]c2=O)cc1,-6.51% (inactive),
O=C(N/N=C/c1cccc(OC2CSC2)c1)c1ccccc1O,-21.8% (inactive),
COc1cccc(-c2cncnc2NCCN2CCOCC2)c1,,10 µM (active)
Clc1ccc2c(NCCNC3CCCCC3)ccnc2c1,,3.16 µM (active)
C/C(=N\NC(=O)c1[nH]c2c([N+](=O)[O-])cc(C)cc2c1-c1ccccc1)c1cccnc1,-15.9% (inactive),
COC(=O)c1sccc1NC(=O)c1cc(-c2cc(C)ccc2C)nc2ccccc12,19.6% (inactive),
COc1ccc(CC(=O)N2CCN(c3ccc(C4=NNC(=O)CC4C)cc3)CC2)cc1 (centres undefined),-1.36% (inactive),
CC1(C)CC(=O)C2=C(C1)N(Cc1cccnc1)C(=O)C2(NC(=O)c1cccnc1)C(F)(F)F (centres undefined),12.6% (inactive),
CCCn1nc2cc(C(=O)NCc3ccc(C)cc3)ccc2c1OC,-3.19% (inactive),
